Screens as filed in PubChem.
In the library only some 1.1% were active in any assay of this set; here they are far more common.
p53 reactivator – restores transcriptional activity of mutant p53. AID 504706. H1299 p53-A138V BP100-luciferase reporter, luminescence, 24 h. 0.063% of 320,000 active. Potency, µM (highest dose often 92.2 µM), for inactives: at the top dose activity change, positive = activation, hits mostly activators; further: potency means the concentration at half of the fitted maximal effect; % of control where 0% means no effect; nearly all actives have a fitted effect of over 45% in size
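H1299 (p53-null), stable ts p53-A138V + BP100-Luc; 1000 cells/well, Opti-MEM/10% FBS; cpd 4 pt, 1:5; 24 h, 37 deg C, 5% CO2; detection reagent 10 min RT; luminescence.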
RXFP1 antagonist – RXFP1 (human) relaxin receptor antagonism. HEK293-RXFP1, relaxin-stimulated cAMP HTRF, 30 min; hits give low values. activity change, negative = inhibition, % at 57.5 µM. 0.59% of 350,000 active. AID 1259400;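 active means activity change of -60% or lower, but not beyond a set lower limit; inconclusive means change between -60% and -40%, or beyond the set limit; inactive means change above -40%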; further: on the % scale 0 is the no-effect control and ±100 the full control effect
Target sequence (Q9HBX9 whole entry, looked up): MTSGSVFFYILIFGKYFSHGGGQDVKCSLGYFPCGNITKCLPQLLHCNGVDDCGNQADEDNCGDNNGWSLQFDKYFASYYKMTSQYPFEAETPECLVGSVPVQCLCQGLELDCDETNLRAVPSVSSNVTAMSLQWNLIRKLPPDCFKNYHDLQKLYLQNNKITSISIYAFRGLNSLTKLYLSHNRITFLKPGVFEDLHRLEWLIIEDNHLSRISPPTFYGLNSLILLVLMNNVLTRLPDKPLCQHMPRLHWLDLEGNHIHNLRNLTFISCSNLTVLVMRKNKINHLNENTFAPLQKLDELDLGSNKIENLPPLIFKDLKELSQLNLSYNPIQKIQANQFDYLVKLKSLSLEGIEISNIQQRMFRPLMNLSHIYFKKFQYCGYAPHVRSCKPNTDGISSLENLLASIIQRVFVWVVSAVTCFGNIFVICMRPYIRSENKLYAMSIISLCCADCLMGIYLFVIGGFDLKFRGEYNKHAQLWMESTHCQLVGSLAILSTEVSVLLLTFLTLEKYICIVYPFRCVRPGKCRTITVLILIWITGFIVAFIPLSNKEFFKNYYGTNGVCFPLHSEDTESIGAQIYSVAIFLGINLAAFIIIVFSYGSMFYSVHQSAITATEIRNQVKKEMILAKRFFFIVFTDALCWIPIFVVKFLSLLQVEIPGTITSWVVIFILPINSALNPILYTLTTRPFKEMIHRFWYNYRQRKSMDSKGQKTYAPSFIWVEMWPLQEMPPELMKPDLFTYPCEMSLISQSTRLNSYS
RXFP1 agonist – agonists of human relaxin receptor RXFP1 | HEK293T-RXFP1 cAMP TR-FRET, 30 min; response scale: percent of porcine relaxin response, buffer zero | AID 2676 | Potency, µM (top dose mostly 57.5 µM), inactives show at the highest dose activation, usual class: activators | Q9HBX9 | 0.3% of 370,000 active; further: potency means the concentration at half of the fitted maximal effect; on the % scale 0 is the no-effect control and ±100 the full control effect; nearly all actives have a fitted effect of over 60% in size
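Agonist response is measured as cAMP accumulation in an RXFP1-transfected HEK293T line under PDE4 inhibition. Values are scaled between buffer-only and 29 nM porcine relaxin, and EC50s come from standard Hill equation fits.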
Tb PFK block – T. brucei PFK enzyme inhibition; 0.17% of 330,000 active; T. brucei PFK, ADP-Glo luminescence; Potency, µM (titrated, usually from 57.5 µM), without a hit: at the highest dose activity, negative = inhibition, hits mostly inhibitors;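 further: potency means the concentration at half of the fitted maximal effect; 0% = uninhibited 1x PFK enzyme wells and -100% = no-enzyme wells; nearly all actives have a fitted effect of over 60% in size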
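In TEA buffer at pH 8.0 with 5 mM MgCl2, enzyme (1.25 nM) converted F6P (0.5 mM) and ATP (0.1 mM) for 45 min at room temperature. ADP product was read by luciferase luminescence.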
gsp antag – gsp mutant antagonism. gsp-mutant cells, cAMP HTRF, 30 min. Potency, µM (doses to about 76.9 µM), for the others: at the highest dose activity change, negative = inhibition, hits mostly inhibitors. 0.4% of 340,000 active; calls by dose curve; cell line not stated here;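 further: intracellular cAMP measured with PDE inhibitor Ro 20-1724 present during compound exposure; potency means the concentration at half of the fitted maximal effect; on the % scale 0 is the no-effect control and ±100 the full control effect; nearly all actives have a fitted effect of over 65% in size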
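Cells, 2000/well, grown 16–24 h in DMEM 10% FBS with 0.5 mg/ml G418, then compounds plus […] (300 uM addition stock), 30 min at 37C. cAMP read by HTRF (cAMP-d2 and anti-cAMP antibody-K in lysis buffer) after 30 min RT.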
gsp agonist – agonists of gsp mutant (McCune-Albright syndrome); gsp mutant cells, cAMP HTRF, 30 min; 0.13% of 340,000 active; Potency, µM (highest dose often 76.9 µM), inactives show top-dose activation (cAMP increase), usual class: activators; active means well fitted activation curve with a large enough effect; inconclusive means small, poorly fitted or top-dose-only effect, or another doubt; inactive means no such curve, though single readings can be large or run the other way; cell line not stated here;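 further: phosphodiesterase inhibitor Ro 20-1724 added with compounds to block cAMP breakdown; potency means the concentration at half of the fitted maximal effect; nearly all actives have a fitted effect of over 60% in size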
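Cells stably selected in G418 were plated at 2000/well, grown 16-24 hr, then given compounds in DMSO with the PDE inhibitor […] (300 uM solution added) for 30 min at 37C; cAMP was read by HTRF.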
An asterisk follows results filed as active; ? = inconclusive; / = not tested or not shown; [ ] = remark or other dose. Unless noted, the call rests on the fitted dose curve; in most records, active means well fitted curve in the direction sought with a large enough effect; inconclusive means small, poorly fitted or top-dose-only effect, or another doubt; inactive means no such curve, though single readings can be large; an effect the other way counts as inactive or inconclusive.

SMILES	p53 reactivator	RXFP1 antagonist	RXFP1 agonist	Tb PFK block	gsp antag	gsp agonist
C[C@H]1C[C@H]2[C@@H]3CCC4=CC(=O)C=C[C@]4(C)[C@@]3(Cl)[C@@H](O)C[C@]2(C)[C@@]1(O)C(=O)CO	4%	-70*	2%	-4%	-8%	/
COC(=O)c1c(NC(=O)C(C)(C)C)sc2c1CCN(Cc1ccccc1)C2	16%	-68*	3%	-4%	-4%	-1%
Nc1ncnc2c1ncn2C1OC(CO)C(O)C1O (stereo unspecified)	1%	1	14µM*	2%	10%	2%
Cc1cc(C(=O)NCCN2C(=O)S/C(=C\c3cccs3)C2=O)ccc1[N+](=O)[O-]	19%	-4	1%	0%	25µM*	5%
CCOc1cc(/C=C2\SC(=S)N(NS(=O)(=O)c3ccccc3)C2=O)ccc1O	-4%	-18	-16%	24%	25µM*	-49%
CC(C)OC(=O)C(C(=O)C(F)(F)F)c1cc(NS(=O)(=O)c2ccc3ccccc3c2)c2ccccc2c1O (stereo unspecified)	-19%	-85*	1%	-16%	-11%	-26%
CN(C)Cc1nc2c(c(=O)[nH]1)C1(CCCCC1)Cc1ccccc1-2	5%	-62*	2%	-1%	6%	18%
CC(C)Nc1ccc(C(CC(N)=O)NC(=O)c2ccccc2)cc1[N+](=O)[O-] (stereo unspecified)	-1%	/	-2%	0%	11%	10%
COc1ccc(C(=O)CCC(=O)N2CCN(c3cccc(Cl)c3)CC2)cc1	3%	-12	1%	-24%	35µM*	?
CCOC(=O)C1CCN(C(=O)c2oc3ccc4c(c3c2C)C(O)CC2(CCCCC2)O4)CC1 (stereo unspecified)	8%	-94*	0%	-1%	0%	-1%
CN(C(=O)c1ccc2c(=O)n3c(nc2c1)CCCCC3)c1ccccc1F	2%	35	3%	-5%	0%	-30%
CCOC(=O)C1=C(COC(=O)/C=C/c2ccc(SC)cc2)NC(=O)NC1C (stereo unspecified)	-8%	-76*	0%	-3%	0%	1%[15.4 µM]
O=C(CSc1ccc2nnc(-c3cccnc3)n2n1)Nc1ccccc1	4%	12	16µM*	-2%	9%	?
CCn1nnnc1SCC(=O)Nc1ccc2c(c1)OCCO2	10µM*	-11	1%	0%	3%	-20%
Cc1cccc(N2CCN(C(=O)c3ccc4c(c3)OCCO4)CC2)c1C	-4%	-26	2%	-6%	-6%	-24%[15.4 µM]
O=C1NN=C(c2ccc(Br)cc2)CC1c1ccc(Cl)cc1 (stereo unspecified)	-1%	-61*	2%	-2%	-3%	-20%
Cc1cc(-c2ccccc2)nc(SCc2ccc(C(=O)O)cc2)n1	4%	-3	0%	1%	35µM*	-33%
O=C(OCC(=O)N1CCN(C(=O)c2ccco2)CC1)c1ccc(S(=O)(=O)N2CCCCC2)cc1	-7%	-16	2%	1%	-8%	-32%
C#CCOCCOCCOCCNc1nc(N2CCN(C(=O)Cn3cc(CCO)nn3)CC2)nc(N2CCN(C(=O)[C@H]([C@@H](C)CC)n3cc(CCCCN)nn3)CC2)n1	/	/	/	/	2%	/
COc1ccc(NC(=O)Nc2nnc(-c3ccncc3)s2)cc1	-3%	-26	1%	3%	35µM*	5%
CCOc1ccc(Cn2c(=O)sc3ccccc32)cc1	-7%	-2	0%	-2%	-8%	?
Cc1nn(-c2ccc(F)cc2)c(Cl)c1/C=C(\CC(=O)O)c1nc2ccccc2s1	-1%	4	0%	-1%	40µM*	26%
CCCC(=O)N(C1CC(C)C(C#N)(C#N)C1(C#N)C#N)N(C)C (stereo unspecified)	-17%	-85*	0%	18%	-3%	6%[15.4 µM]
CCOC(=O)C1CCC(CN(Cc2cccc(Br)c2)S(=O)(=O)c2ccc(C)cc2)CC1 (stereo unspecified)	/	-11	-1%	/	/	/
CC(C)N(Cc1ccccc1)C(=O)COC(=O)c1cnc(Cl)c(Cl)c1	1%	-72*	/	8%	-27%	9%
SMILES	p53 reactivator	RXFP1 antagonist	RXFP1 agonist	Tb PFK block	gsp antag	gsp agonist
O=C(Nc1nc2c(Cl)ccc(Cl)c2s1)C1CC1	7%	-3	0%	-4%	4%	-1%
COc1ccccc1C(=O)Nc1ccc2ccccc2c1	/	14	/	/	-10%	8%
COc1ccc(OCCN2C(=O)c3ccccc3C2=O)c([N+](=O)[O-])c1	14%	4	-3%	-20%	-7%	10µM*
Cc1ccc(Nc2cc(C)nc3ccc(C)cc23)cc1	21%	-82*	1%	-3%	5%	1%
Oc1cccc(C2c3[nH]c4ccccc4c3CCN2Cc2ccc3c(c2)CCO3)c1 (stereo unspecified)	0%	-61*	0%	4%	-5%	10%[15.4 µM]
Cc1nnc(NC(=O)c2c(-c3ccccc3)noc2C)s1	1%	-12	0%	-3%	-10%	-29%
COc1ccc(N2CCN(C(=O)CCCCCn3c(=S)[nH]c4ccc(N5CCOCC5)cc4c3=O)CC2)cc1	/	-98*	/	/	/	-20%
CCCCN1C(=O)c2[nH]nc(-c3ccccc3O)c2C1c1cc(Br)c(O)c(OC)c1 (stereo unspecified)	/	-89*	-1%	/	/	/
CCCCOc1ccc(C(=O)NCCc2csc(-c3ccc(OC)cc3)n2)cc1	/	-23	-4%	/	/	/
Cc1ccc2nc(Cl)c(/C=N/NC(=O)[C@H]3C[C@@H]3c3ccccc3)cc2c1	-9%	13	2%	-1%	2%	-1%[15.4 µM]
CS(=O)(=O)Nc1ccccc1C(=O)Nc1ccc2c(c1)OCCO2	8%	6	0%	0%	-22%	-26%
O=C(CN(Cc1ccccc1)C(=O)CCC(=O)Nc1nccs1)NCc1ccccc1	-6%	6	1%	2%	-32%	10%[15.4 µM]
C=CCN1C(=O)c2ccccc2NC1c1ccc(Br)s1 (stereo unspecified)	-5%	-11	1%	-3%	-11%	?
CCc1ccc(CNC(=O)CCCn2nc(C)n3ccnc3c2=O)cc1	/	-6	?	-1%	7%	16µM*
O=C(O)c1ccc2c(c1)C(=O)N(c1cccc(C(=O)/C=C/c3ccccc3)c1)C2=O	2%	-13	-1%	0%	/	4%[15.4 µM]
CCCn1c(=S)[nH]c2cc(C(=O)N(CCO)Cc3ccccc3)ccc2c1=O	4%	-75*	3%	-1%	-27%	-13%
O=C(Nc1ccccc1C(=O)O)c1ccc(NC(=O)C2CCCCC2)cc1	-8%	?	1%	-3%	32µM*	7%[15.4 µM]
CNC(=O)NC(=O)CSc1nc(-c2cccs2)c(C#N)c(=O)[nH]1	2%	43	14µM*	0%	0%	?
